PubChem BioAssay AID485297 (National Center for Advancing Translational Sciences (NCATS), 2010)
About 9,100 (2.8%) of roughly 320,000 compounds were called active. Another 3% or so got no clear call; they are omitted. What follows is part of a selection rich in actives, with near analogues and random picks from the rest. Entries that show only a call come without a potency. A number with no mark means an inactive call. Calls follow the shape of the dose curve; as a rule, active = well fitted activation curve with a large enough effect; inconclusive = small, poorly fitted or top-dose-only effect; inactive = no such curve, though single readings can be large or run the other way.

Test: qHTS Assay for Rab9 Promoter Activators; also: nearly all actives have a fitted effect of over 60% in size
Details: Huh7 Rab9 promoter-luciferase reporter, luminescence, 24 h; series mostly up to 9.22 µM
Summary of the method: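 Luminescence read-out: Huh7 cells stably expressing Rab9-luciferase, treated 24 h with compound at 37 °C, then lysed with luciferase reagent for 10 min at ambient before reading.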
Potency is read from the fitted curve at half-maximal effect.

Compound	Potency	activation, negative = inhibition
Cc1ccc(N/C=C/C(=O)c2ccccc2)cc1C	562 nM (active)	–
CCOc1ccc2nc(N(CCN(C)C)C(=O)c3ccc4ccccc4c3)sc2c1	inactive	–
Cc1ccccc1C(=O)NC(=S)Nc1ccc(N2CCN(C(=O)c3ccccc3)CC2)cc1	inactive	–
COc1ccc(-c2noc(CNC(=O)C(C)Oc3ccccc3)n2)cc1 (stereo not drawn)	inactive	–
CSCCC(NC(=O)c1ccccc1)C(=O)N1CCCCCCC1 (stereo not drawn)	inactive	–
CC(C)Oc1ccc(S(=O)(=O)N2CCOCC2)cc1NC(=O)C1CCCC1	inactive	–
O=C(c1cnn(-c2ccc(Cl)cc2)c1)c1ccccc1O	3550 nM (active)	–
Cc1ccc2nc(SCC(=O)NC3CCCC3)[nH]c2c1	inactive	–
NC1CCN(O)C1=O (stereo not drawn)	inactive	–
COc1cccc(/C=C/C(=O)OCC(=O)N2CCN(c3ccccc3)CC2)c1	inactive	–
O=C(c1ccc(Cl)nc1)N1CCN(S(=O)(=O)c2ccc3c(c2)OCCO3)CC1	inactive	–
Cc1ccc(Nc2nc(N)nc(CSc3nnc(C)s3)n2)cc1	4470 nM (active)	–
COc1ccc(S(=O)(=O)N2CCN(CC(=O)N3c4ccccc4CC3C)CC2)cc1OC (stereo not drawn)	inactive	–
O=C(CNS(=O)(=O)c1ccc2c(c1)OCCCO2)N1CCN(c2ccc(F)cc2)CC1	inactive	–
Cc1sc2ncn(CC(=O)NCCCC(=O)NCc3ccc(F)cc3)c(=O)c2c1C	inactive	–
O=C(NCCc1cccc(F)c1)C1CCCN(c2nc3ccccc3s2)C1 (stereo not drawn)	inactive	–
CCN(CC)S(=O)(=O)c1ccc(OC)c(NC(=O)CCc2c(C)noc2C)c1	inactive	–
COc1cccc(CNC(=O)COc2cc(O)c3c(c2)OC(C)(C)CC3=O)c1	inactive	–
COc1cccc(C(=O)Nc2nnc(S(=O)(=O)N3CCCCC3)s2)c1	inactive	–
O=C(NCCc1ccccc1)c1ccc2c(c1)N(Cc1ccccc1)CCS2	inactive	–
O=C(CCNS(=O)(=O)c1ccccc1C(F)(F)F)Nc1ccncc1	inactive	–
O=C(O)Cc1sc(-c2ccccc2)nc1-c1cccs1	inactive	–
COc1ccc(C)cc1NC(=O)c1ccc(-c2ccc(C(C)=O)cc2)o1	inactive	–
CCn1c(SCC(=O)NCC2CCCO2)nc2ccccc21 (stereo not drawn)	inactive	–
CN(CC(=O)NCCc1ccc(F)cc1)CC(=O)Nc1ccc(F)c(F)c1F	inactive	–
COc1ccc(F)cc1C(=O)COC(=O)c1n[nH]c(=O)c2ccccc12	inactive	–

Compound	Potency	activation, negative = inhibition
O=C(N/N=C/c1cccc([N+](=O)[O-])c1)C1CC(=O)N(c2ccc(Br)cc2)C1 (stereo not drawn)	inactive	–
CC1CC(=O)Nc2ccccc2N1C(=O)COc1ccc2cc(Br)ccc2c1 (stereo not drawn)	inactive	–
Cc1cccc(C)c1NC(=O)CNC(=O)C1CCCC1	inactive	–
CCOc1ccc(/C=N/Nc2nncc(-c3ccccc3)n2)cc1OC	inactive	–
Oc1ccc(CN2CCN(c3ncccn3)CC2)cc1	inactive	–
O=C(COC(=O)CCCSc1nc2ccccc2[nH]1)Nc1ccc(Oc2ccccc2)cc1	inactive	–
COc1ccc(C(=O)N/N=c2\oc3ccccc3cc2C(N)=O)cc1	inactive	–
Cc1ccc(C(=O)N/C(=C/c2cccs2)C(=O)NCC2CCCO2)cc1 (stereo not drawn)	inactive	–
O=C(NCCc1ccc(F)cc1)c1ccc2nccnc2c1	1120 nM (active)	–
Cc1cccc(C(=O)NCC(=O)OCC(=O)N(C)CC(=O)Nc2ccccc2Cl)c1	inactive	–
C=CCn1c(=O)c(C(=O)Nc2ncccc2O)c(O)c2ccccc21	inactive	–
Cn1cc([N+](=O)[O-])c(C(=O)Nc2cnn(Cc3ccc(F)cc3)c2)n1	inactive	–
CCOc1ccccc1NC(=O)Cc1cccs1	inactive	–
CCOC(=O)c1c(C)[nH]c(C2=NNC(=NC(C)COC)SC2)c1C (stereo not drawn)	1580 nM (active)	–
O=C(Nc1ccc2oc(-c3ccc4ccccc4c3)nc2c1)c1cccs1	1260 nM (active)	–
CCCSC(=S)NC1CCS(=O)(=O)C1 (stereo not drawn)	inactive	–
NC(=O)c1sc2nc3c(c(-c4ccccc4)c2c1N)CCC3	inactive	–
CCOC(=O)c1ccc(-c2ccc(C(=O)Nc3cccnc3)o2)cc1	2240 nM (active)	–
CCOc1ccc(C(=O)Nc2ccncc2)cc1	inactive	–
Cc1ccc(Nc2nnc(SC(C)C(=O)NC3CC3)s2)cc1 (stereo not drawn)	inactive	–
CCOc1ccc(NC(=O)CN(C)C(=O)Cn2c(=O)cnc3ccccc32)cc1OCC	inactive	–
Cc1ccc(SCC(=O)Nc2ccc3c(c2)OCCO3)cc1	3160 nM (active)	–
COc1ccc([C@H]2CC(=O)C=C(/C=C/c3ccc(Cl)cc3)C2)cc1	inactive	–
COc1ccccc1-c1nn(Cc2ccccc2)cc1C(=O)N1CCN(c2ncccn2)CC1	inactive	–
CC(Sc1ncnc2c1cnn2-c1ccccc1)C(=O)Nc1ccc(N2CCOCC2)cc1 (stereo not drawn)	inactive	–
O=C(NNC(=O)c1ccc(-n2cncn2)c([N+](=O)[O-])c1)c1ccccc1	inactive	–

Compound	Potency	activation, negative = inhibition
S=C(Nc1cccnc1)Nc1ccccn1	–	-1.03% [at 1.84 µM]
CC(C)c1ccc(NC(=O)COC(=O)c2ccc(CN3CCCC3=O)cc2)cc1	inactive	–
Cc1ccc(S(=O)(=O)N2CCCCC2)cc1NC(=O)[C@@H]1CCCN1C(=O)c1cccs1	inactive	–
O=C(Nc1ccc(O)cc1)c1ccc(NC(=O)c2ccco2)cc1	inactive	–
O=C(c1cc(-c2ccc(O)cc2)on1)N1CCOCC1	1120 nM (active)	–
C/C(=N\Nc1nc(Nc2ccccc2)nc(N2CCOCC2)n1)c1cccs1	inactive	–
CN(C)c1ccnc2sc3c(=O)n(Cc4ccccc4)cnc3c12	inactive	–
COc1ccc2nc(C)cc(Nc3cccc(C(=O)O)c3)c2c1	inactive	–
CC(=O)NC(c1cccs1)c1cc(Br)c2cccnc2c1O (stereo not drawn)	inactive	–
CCN(CC(=O)Nc1ccccc1C(=O)NC1CC1)Cc1cccs1	inactive	–
COc1ccc(C2=NOC(COC(=O)c3ccc4ccccc4n3)C2)cc1 (stereo not drawn)	inactive	–
O=C(CN1CCC(O)(c2cccc(C(F)(F)F)c2)CC1)NCCc1ccccc1	inactive	–
C/C(CC(=O)Nc1ccc(N(C)C)cc1)=N\NC(=O)c1ccccc1F	inactive	–
O=C(C1CC(=O)N(C2CCCC2)C1)N1CCN(c2cccc(C(F)(F)F)c2)CC1 (stereo not drawn)	inactive	–
Cc1ccc(-c2csc(-c3c[nH]c4ccccc34)n2)cc1	2510 nM (active)	–
CCCCN1Cc2c(nc3cc(-c4ccccc4)[nH]n3c2=O)C1=O	inactive	–
Cc1cccc(-c2noc(-c3ccc(F)cc3)n2)c1	224 nM (active)	–
CCn1c(=N)n(CC(=O)c2cccc(OC)c2)c2ccccc21	3160 nM (active)	–
Cc1cc(NC(=O)CSc2nc3c(cc2C#N)CCCCC3)no1	2000 nM (active)	–
O=C(NCC1CCC(C(=O)O)CC1)OCc1ccccc1 (stereo not drawn)	inactive	–
COc1cccc(CNC(=O)CN2C(=O)NC(Cc3ccccc3)(c3ccccc3)C2=O)c1 (stereo not drawn)	inactive	–
CC(NC(=O)COC(=O)c1ccc2c(c1)OCO2)c1ccccc1 (stereo not drawn)	inactive	–
COC(=O)c1cc(NC(=O)C2C3C=CC(C3)C2C(=O)O)cc(C(=O)OC)c1 (stereo not drawn)	inactive	–
NC(=O)Cc1ccc2sc(-c3ccccc3)nc2c1	3550 nM (active)	–
O=S(=O)(NCc1ccccc1Br)c1ccccc1Br	inactive	–
CCN(C(=O)CSc1nc(N)cc(=O)[nH]1)C1CCS(=O)(=O)C1 (stereo not drawn)	inactive	–

Compound	Potency	activation, negative = inhibition
CC(c1ccccn1)N(C)C(=O)c1ccc2nc(Cc3cccc(Cl)c3)oc2c1 (stereo not drawn)	3980 nM (active)	–
COC(=O)c1cc(Oc2ccc(S(=O)(=O)N3CCOCC3)cc2[N+](=O)[O-])cc(C(=O)OC)c1	inactive	–
COc1ccccc1-n1nnnc1SCC(=O)NC(=O)Cc1ccccc1	inactive	–
O=C(Nc1ccc(NC(=O)c2cccs2)cn1)c1ccco1	316 nM (active)	–
CCOC(=O)Cn1nnnc1C	inactive	–
CCCN(CC(=O)Nc1ccccc1C)C(=O)c1ccc2[nH]c3c(c2c1)CC(C)CC3 (stereo not drawn)	inactive	–
O=S(=O)(Nc1cc(Cl)ccc1N1CCOCC1)c1ccccc1Cl	inactive	–
OCCCN1c2ccccc2Nc2nnc(-c3ccccc3)cc21	2000 nM (active)	–
CCOC(=O)CC1(NC(=O)c2cc(COc3cncc(Cl)c3)on2)CCCCC1	inactive	–
CC1(C)CC(=O)C=C(c2cccc3c2Oc2ccccc2S3)C1	inactive	–
Cc1cc(N/C=C\C(=O)c2ccc(Cl)c(Cl)c2)no1	2820 nM (active)	–
CC(C)CN(Cc1c(O)ccc2c(=O)c(-c3ccccc3)coc12)CC(C)C	inactive	–
c1ccc2[nH]c(-c3nc4ccccc4[nH]3)nc2c1	631 nM (active)	–
COCCCNC(=O)COc1cc(C)c(Cl)c(C)c1	inactive	–
CCCN(CC(=O)NC(=O)NC1CCCCC1)CC(=O)Nc1cc(Cl)ccc1Cl	inactive	–
CC(C)Sc1ncnc2c1cnn2-c1ccccc1	1000 nM (active)	–
O=Cc1ccc(Oc2cccc(C(F)(F)F)c2)nc1	inactive	–
Cc1ccc(NC(=O)CN(C)CC(=O)Nc2cccc(F)c2)cc1[N+](=O)[O-]	inactive	–
O=C(CCc1ccccc1)Nc1ncc([N+](=O)[O-])s1	2240 nM (active)	–
CCCc1cc(C(=O)Nc2ccc(C(=O)OC)cc2)cs1	inactive	–
CCN(CC)c1ccc(C(=O)N/N=C/c2ccc(N3CCOCC3)cc2)cc1	inactive	–
COc1ccc(CNC(=O)COc2ccccc2C(=O)c2cnn(-c3ccccc3)c2)cc1OC	inactive	–
COc1ccc(OCc2cc(C(=O)N3CCCC3)no2)c2ccccc12	3980 nM (active)	–
NC(=O)NC(CC(=O)NNC(=O)c1ccccn1)c1ccc(Cl)cc1 (stereo not drawn)	inactive	–
CCOC(=O)c1cc2c(nc1NC(=S)Nc1ccccc1)CC(C)(CC)OC2 (stereo not drawn)	inactive	–
